Source: PubChem BioAssay AID540253 (National Center for Advancing Translational Sciences (NCATS), 2011)
The whole screen tested about 340,000 compounds, of which about 240 (0.071%) were called active. Many of the other results were omitted from the sample, so actives are more common in it than they were. Values without a mark were called inactive. Calls come from the whole dose curve.

These compounds were tested against Snurportin-1 (Homo sapiens) + GTP-binding nuclear protein Ran (Homo sapiens) + Importin subunit beta-1 (Homo sapiens) (UniProt O95149+P62826+Q14974) (assay: qHTS Assay for Inhibitors of RanGTP induced Rango (Ran-regulated importin-beta cargo) - Importin beta complex dissociation). Settings: Biochemical FRET Rango-importin beta; series mostly up to 46.1 µM; activity change, negative = inhibition: at the top concentration.
Source text: NIH Molecular Libraries Probe Production Centers Network [MLPCN] NIH Chemical Genomics Center [NCGC] MLPCN Grant: R03 MH090808-01A1 Assay Submitter (PI): Petr Kalab NCGC Assay Overview: The small GTPase Ran regulates transport of macromolecules between the nucleus and the cytoplasm (nuclear transport) and has important functions in mitotic spindle assembly, nuclear envelope (NE) formation and nuclear pore complex (NPC) assembly. RanGTP gradient is thought to promote spindle assembly by providing a spatial clue to microtubule nucleation and Aurora A activation. Because the localized release and binding of importin alpha cargos relays this spatial clue to SAFs, inhibitors of the Rango - importin beta complex can then be used in further understanding their role in cell cycle specifically in mitosis progression. […] Activation of Aurora A has been linked to different types of cancer and a number of Aurora kinase inhibitors are being developed as potential canter therapeutics; therefore, identified inhibitors of this complex could be developed into potential anti-mitotic probes for cancer treatment. Purified recombinant proteins Rango - importin beta and RanGTP-RCC1 stock premixes were provided by the assay submitter. The assay used a fluorescence resonance energy transfer (FRET) Rango biosensor that contains the IBB of human snurportin 1 flanked by yellow fluorescent protein (EYFP) at the amino terminus and cerulean CFP10 at the carboxy terminus. […] RanGTP binding to the complex (in the presence of RCC1) releases the Rango from the complex. The flexibility of the IBB in the freed Rango allows the donor - acceptor fluorophores to interact, resulting in a high FRET signal. Inhibitors will therefore be identified based on the ability to interfere with the FRET signal increase. DMSO treated and no RanGTP-RCC1 (buffer only) wells were used as negative and positive controls respectively. FRET readings were obtained at two time points. FRET reading prior to importin beta addition (pre-read) were used flag potential compound interference; FRET reading after importin beta addition (post-read) were used to identify inhibitors.
NCGC Assay Protocol Summary: Two and a half uL/well of Rango- importin beta premix solution (0.1 uM Rango, 0.25 uM importin beta, 1x PBS, 1mM DTT, 0.02% Tween-20, 0.1% BSA final concentrations) was dispensed into 1536-well assay plates (Greiner, solid black medium-binding plates) with Aurora Discovery BioRAPTR Flying Reagent Dispenser (FRD; Beckton-Dickenson). Compound solution (23 nL) was transferred to the assay plate using Kalypsys pin tool equipped with a 1536-pin tool and incubated at room temperature for 5 min followed by a FRET pre-read using the PerkinElmer Envision plate reader. Two and a half uL/well of RanGTP-RCC1 premix solution (0.6 uM Ran, 2mM GTP, 0.2 uM RCC1, 1x PBS, 1mM DTT, 0.02% Tween-20, 0.1% BSA final concentrations) were then added and incubated at room temperature giving a final reaction volume of 5uL. After 45min FRET post-read was obtained via the Envision plate reader using the same optics and settings as the pre-read (CFP/YFP optimized dual optical module D450/D505; excitation mirror CFP 430/24 nm; and emission filters CFP 486/10 nm and YFP 530/10 nm).
Note: nearly all actives have a fitted effect of over 45% in size.
Potency is the fitted concentration of half-maximal effect.
Throughout, for activity change, negative = inhibition: % of control where 0% means no effect.

Row | Structure (SMILES) | activity change, negative = inhibition [%] | Potency
1 | CCc1c(Nc2ccccc2Cl)nc(N)[nH]c1=O | 4.91 | 
2 | CCOc1ccccc1NC(=S)C(=C([O-])c1ccc2c(c1)OCCO2)[n+]1ccc(CC)cc1 | 7.69 | 
3 | O=C(Nc1ccn(CCCNCc2ccc3[nH]ccc3c2)c(=O)n1)OCc1ccccc1 | -18 | 
4 | Nc1ccc2c(c1)C(O)c1ccc(Cl)cc1-2 (centres undefined) | 12 | 
5 | CC1CN(Cc2ccco2)C(=S)N(c2ccccc2)C1=O (centres undefined) | 0.667 | 
6 | Cc1nc2ccc(N)nc2nc1C | -10.7 | 
7 | Cc1ccccc1N1CCN(C(=O)c2cccnc2)CC1 | -6.59 | 
8 | Cc1nc(N)nc(SCc2ccc([N+](=O)[O-])cc2)c1N | -1.08 | 
9 | NC(=O)c1ncn([C@@H]2O[C@H](CN=C3NS(=O)(=O)c4ccccc43)[C@@H](O)[C@H]2O)n1 | -11.1 | 
10 | COc1cc2c(cc1OC)C(c1cccc([N+](=O)[O-])c1)=NCC2 | 4.37 | 
11 | NC(=O)c1ccc(N2CCCC2)nc1 | -10.8 | 
12 | CCN(CC(=O)Nc1c(F)cccc1F)C(=O)Cc1cccs1 | -2.49 | 
13 | S=C(Nc1ccccc1)Nc1ccc2ccccc2c1 | 11.2 | 
14 | COCCNc1nc2nonc2nc1N(C)Cc1ccc(C)cc1 | -7.61 | 
15 | O=C(O)c1ccc([N+](=O)[O-])cc1Sc1ccsc1 | 0.213 | 
16 | CCOc1ccc(/C=C(/C#N)c2nnc(N3CCOCC3)n2-c2ccccc2)cc1OC | -6.71 | 
17 | Cc1[nH]c(N)nc(=S)c1CCCNc1ccccc1 | 8.31 | 
18 | CCCCN=C1N/C(=C\c2ccco2)C(=O)N1c1ccccc1 |  | 14.6 µM [inconclusive] (active)
19 | O=[N+]([O-])c1cc2ccccc2nc1-c1ccccc1 | 6.66 | 
20 | Cn1c(CNC(=O)C(C)(C)C)nc2ccccc21 | 0.931 | 
21 | CC(=O)N1CCc2ccc(N)cc21 | 0.796 | 
22 | c1ccc2c(c1)OC1OC2Oc2ccccc21 | 1.32 | 
23 | O=C(CCCCCN1C(=O)c2cccc3cccc(c23)C1=O)NCc1ccco1 | 4.95 | 
24 | O=C(O)C(c1cccs1)C1(O)CCCCC1 (centres undefined) | 10.6 | 
25 | Cc1nn(-c2ccc(F)cc2)c(Cl)c1/C=C(/CCC(=O)O)c1nc2ccccc2s1 | -9.2 | 
26 | Cc1cc([N+](=O)[O-])c(=O)[nH]c1C | 0.254 | 
27 | O=C(Nc1c(Br)cc2c(c1Br)Cc1ccccc1-2)C(F)(F)F | -9.71 | 

Row | Structure (SMILES) | activity change, negative = inhibition [%] | Potency
28 | COc1ccc(-c2ccc3c(c2)[C@@H]2C[C@H](N(C)S(=O)(=O)c4ccccc4)[C@H]([C@H](C)O)C(=O)N2CC3)cc1 | -9.19 | 
29 | COCCNc1nc2nonc2nc1N1CCCC1c1nccs1 (centres undefined) |  | 18.4 µM [inconclusive] (active)
30 | CCOc1ccc(CCNC(=O)COC(=O)C2CCN(S(=O)(=O)c3ccccc3)CC2)cc1OCC | -1.16 | 
31 | O=C(c1ccc2c(c1)C(=O)N(Cc1ccncc1)C2=O)N1CCN(S(=O)(=O)c2ccc(OC(F)(F)F)cc2)CC1 | 17.2 | 
32 | COc1ccc(-c2nnc(-c3ccc4ccccc4c3)o2)cc1 | -10.4 | 
33 | O=C1C(Cl)=C(Oc2ccccc2)C(=O)c2ccccc21 | -0.449 | 
34 | CN(C(=O)c1cccc(NC(=O)Cc2ccc(NC(=O)C3CCCN(C(=O)C4CCCC4)C3)cc2)c1)C1CCC1 (centres undefined) | 4.82 | 
35 | O=C(CC1CCCCC1)NCc1ccco1 | -9.28 | 
36 | CCOC(=O)C1CCCN(C(=O)Cn2ncc3c(=O)oc4ccc(C)cc4c32)C1 (centres undefined) | -6.21 | 
37 | Cc1cc(NC(=O)c2cc3ccccc3o2)no1 | -27 | 
38 | CC1=CC(=NNS(=O)(=O)c2ccc([N+](=O)[O-])cc2)CC(C)(C)C1 | -0.346 | 
39 | COc1cc(O)c2c(=O)c3c(O)c(O)ccc3oc2c1OC | 0.328 | 
40 | CN(C)c1ccc(CSc2ccccc2)cc1 | -10.4 | 
41 | O=C(/C=C/Nc1ccc(S(=O)(=O)Nc2cnc3ccccc3n2)cc1)c1cccnc1 |  | 3.26 µM [inconclusive] (active)
42 | Cc1ccc(S(=O)(=O)N2CCN(C(=O)c3cc(S(=O)(=O)N4CCOCC4)ccc3F)CC2)cc1 | 6.87 | 
43 | CCC1([N+](=O)[O-])COC(c2ccc(C(C)C)cc2)OC1 (centres undefined) | 4.48 | 
44 | COCCN(C(=O)C(C)N1C(=O)c2ccccc2C1=O)c1c(N)n(CC(C)C)c(=O)[nH]c1=O (centres undefined) | -2.86 | 
45 | CCCCN1CC(CO)Oc2cccc(F)c2S1(=O)=O (centres undefined) | -9.79 | 
46 | C/C(=N\Nc1ccccc1)c1cccs1 | -12.4 | 
47 | C[n+]1cccc(C(=O)O)c1 | 10.9 | 
48 | CCOC(=O)C1(C)NC(c2ccco2)C2C(=O)N(c3ccccc3)C(=O)C21 (centres undefined) | 1.12 | 
49 | C[C@]12CCC(=O)C=C1C=CC1C2CC[C@@]2(C)C1CC[C@@]21CCC(=O)O1 (some centres undefined) | 1.93 | 
50 | Nc1ccc2c(c1)C(=Cc1cccnc1)c1ccccc1-2 | -0.303 | 
51 | O=S(=O)(Cc1ccc(Cl)cc1Cl)c1ccc(Cl)cc1 | 8.21 | 
52 | O=c1nc(NO)ccn1C1CCCO1 (centres undefined) | 0.851 | 
53 | CCOC(=O)C1=NN(c2ccc(Cl)cc2)/C(=C/C2=NCCc3cc(OC)c(OC)cc32)S1 | 0.611 | 
54 | O=C1OCC2=C1C(c1ccc(Cl)cc1)c1cc3c(cc1O2)OCO3 (centres undefined) | 5.14 | 
